# The campaign covered roughly 69,000 compounds. About 8,600 (12%) showed an effect of 50% or more. What follows is part of a selection rich in strong results, with near analogues and random picks from the rest.
# System: Plasmodium berghei
# Assay: Screen against P. berghei liver stage (PbLuc), transformed with Luciferase, at 10uM
# Format: functional, HepG2
# Settings: tested at 10 uM
row,Compound,INHIBITION
1,CCC1=N[C@@]2(CC[C@@H]3CN(Cc4ccc(C)cc4)C[C@@H]32)C(=O)N1C,34.9%
2,Cc1nc(-c2ncc(C(=O)NCCNc3ncccc3C)c(O)n2)cs1,50.3%
3,CSCCC(NC(=O)c1ccc2ccccc2n1)C(=O)NC1CC1 (configuration not stated),43.7%
4,CN(C1CCCCC1)S(=O)(=O)N1CCN(Cc2ccco2)CC1,40%
5,Cc1cc(Br)ccc1CNC(=O)C1(O)CCSCC1,19.1%
6,Cc1cc(S(=O)(=O)N2CCC(S(C)(=O)=O)C2)ccc1F (configuration not stated),6.09%
7,O=C(O)CN1CCC(F)(F)C2(CCN(c3ccccn3)C2)C1 (configuration not stated),-4.02%
8,CN1CC(=O)N(c2cccc(F)c2)CC12CCN(Cc1cnn(C)c1)C2 (configuration not stated),18.2%
9,Fc1ccccc1CN1CCC[C@H](Cn2nnc(-c3cccs3)n2)C1,21.6%
10,Cc1nc(-c2ccccc2)n(CC(=O)NC2CCCC2)n1,7.27%
11,O=S(=O)(Cc1ccc(F)c(Cl)c1)NCCOc1cccnc1,-11.4%
12,CC(Nc1cccc2c1OCCO2)C(=O)NC(N)=O (configuration not stated),-45.2%
13,Cc1nc(CN2CCN(c3ccc(SC(C)C)nn3)CC2)cs1,-4.13%
14,CC(=O)N1CCC2(C1)CN(C(=O)C1CCOC1)C2 (configuration not stated),9.97%
15,O=C(NC1CCN(c2ccc(-c3ccccc3F)nn2)C1)c1cc[nH]n1 (configuration not stated),49.5%
16,CN(Cc1cccnc1)C1CC2(CCN(c3ccccn3)CC2)C1,47.8%
17,CC(C)[C@H]1CN(Cc2nccn2C)C[C@@H]1NC(=O)CCS(C)(=O)=O,12.9%
18,Cc1ccn(CCC(=O)N2CCCC(Cc3cccnc3)C2)n1 (configuration not stated),41.2%
19,O=C(O)c1cc(C2CC2)nc2c(Cl)cnn12,29.2%
20,Cc1nc2ccc(C(=O)N3CCn4c(nnc4C4CC4)C3)cc2nc1C,48.6%
21,CC(C)CCNC(=O)Cc1cnc(-n2cccc2)s1,37.4%
22,CN(C)CCN1CCCC12CCN(C(=O)c1ccoc1)CC2,-44.2%
23,O=C(c1ccco1)N1CCn2cc(CN3CCCC3)nc2C1,25.2%
24,CCOc1ccc(OCCN2CCC(N3CCNC3=O)CC2)cc1,81.8%
25,Cc1cccc2c1cnn2CCCNC(=O)C(C)C,0.139%
26,COc1cccc(CN2CCC(Cc3cnc(CN(C)C)cn3)CC2)c1,25.8%

row,Compound,INHIBITION
1,Cc1oc(-c2ccsc2)nc1CN1CCCC(c2ccnn2C)C1 (configuration not stated),66.3%
2,CC(C)c1nnc2n1CC(CNCc1nnc(C(C)(C)C)o1)CC2 (configuration not stated),3.77%
3,Cc1ccc(-c2cc(CNCCn3cc(C)cn3)on2)cc1,60.4%
4,O=C(NCCC1COc2ccccc2O1)c1ccc(N2CC(O)C2)nc1 (configuration not stated),59.5%
5,Cc1ccc(NC(=O)c2cc3c(=O)n(C)c(=O)n(C)c3nc2C)cc1Cl,-6.83%
6,CC(=O)c1ccccc1-c1nc(CC2CCN(C)CC2)no1,24.7%
7,CCc1nc2n(n1)CC(NCc1nc3ccccc3nc1C)CC2 (configuration not stated),53.3%
8,CN(CCCO)C(=O)c1ccc2c(c1)nc(N1CC[C@H](O)C1)n2C,-17.7%
9,CCOC(=O)NC1CCCN(Cc2ccc(-n3cncn3)c(C)c2)C1 (configuration not stated),-1.35%
10,c1csc(CN(Cc2ccsc2)CC2CCCO2)n1 (configuration not stated),-12.2%
11,CN1CC(C(=O)NCc2cccnc2-n2cccn2)CC1=O (configuration not stated),-37.7%
12,Cc1nc(-c2ccccc2)sc1CSCCC(N)=O,60.8%
13,Cc1nn(C)c(C)c1CC(=O)NCc1cccnc1N1CCOCC1,1.48%
14,Cc1noc([C@H]2C[C@H]3OCC[C@H]3N(Cc3ccc4c(c3)OCO4)C2)n1,17.6%
15,O=C(C1CCOC1)N1CCC2(CC1)Cc1ccccc1CNC2=O (configuration not stated),2.26%
16,COc1ccc(CNC(C)c2ccc(Cl)cc2)c(OC)c1OC (configuration not stated),56%
17,COc1ccc(CN(C)CC(O)COCc2ccccc2Cl)c(OC)c1 (configuration not stated),48.2%
18,O=C(NCC1(c2ccc(F)cc2)CCCC1)N1CCOC(CO)C1 (configuration not stated),-14.3%
19,CCN(CC)CC1CN(Cc2nccs2)Cc2nccn2C1 (configuration not stated),-42.8%
20,COc1cccc(CN2CCC(c3nnc(-c4cnc(C)cn4)o3)C2)c1 (configuration not stated),29.3%
21,Cc1cc(NC(=O)CN2CCc3cnc(C(C)C)nc3C2)on1,-0.113%
22,CCOc1cc(C(=O)N(C)C)ccc1NC(=O)C(C)c1ccsc1 (configuration not stated),51.5%
23,O=C(NC1CC1)C1CCc2nnc(-c3cccnc3)n21 (configuration not stated),47.4%
24,CC1CN(CC(=O)NCCc2ccncc2)Cc2ccccc2O1 (configuration not stated),60.9%
25,Cc1ccccc1-c1cncc(C2CCN(C3CCOCC3)CC2)n1,64.1%
26,Cc1nccn1[C@@H]1CC[C@@H](N(C)S(=O)(=O)c2cccc(F)c2)[C@H]1O,16.96%

row,Compound,INHIBITION
1,COC(=O)c1cccc(NCC(=O)NC(N)=O)c1,-5.92%
2,COCc1ccccc1CNC(=O)CN1CCC2(CCOC2)C1 (configuration not stated),68.4%
3,CC(=O)Nc1nc2c(s1)C(C)(C)Nc1ccccc1S2,59%
4,COc1cccc(N2CCC(CNCc3cccc(C#N)c3)C2)c1 (configuration not stated),26.4%
5,Cc1nc(CCNC(=O)C(N)c2c(C)n[nH]c2C)sc1C (configuration not stated),56%
6,CN1CCCC(Cc2cncc(Br)c2)CC1 (configuration not stated),44.9%
7,CNc1cccc(C2CCCN(C(=O)c3cscn3)C2)n1 (configuration not stated),51.5%
8,c1csc(CN2CCc3ncnc(C4CCOC4)c3CC2)c1 (configuration not stated),33%
9,CCc1cnc(N)nc1NCCCn1nc(C)nc1C,14.6%
10,Cc1nc(C)n(C2CCCN(C(=O)CCn3ccnn3)C2)n1 (configuration not stated),-10.3%
11,O[C@H]1CN(Cc2cccc(C(F)(F)F)c2)CC[C@@]12CCCO2,37.6%
12,CNC(=O)c1ccc(CN(C(=O)c2scnc2C)C2CC2)cc1,6.92%
13,c1cnnc(N2CCCC2CNc2ncnc3ccccc23)c1 (configuration not stated),64.7%
14,Cc1ccc(-n2c(SCC(=O)O)nnc2-c2ccccc2)cc1,-12.9%
15,Cc1nc(NC(=O)OC(C)(C)C)sc1C(N)=O,-0.514%
16,CC1=N[C@@]2(CC[C@@H]3CN(C(=O)Nc4ccc(F)cc4)C[C@@H]32)C(=O)N1C,0.542%
17,Cc1nc(N(C)C)nc(N2CCC3(CC2)CNC(=O)O3)c1C,-12.1%
18,CCn1cc2c(n1)CN(Cc1cnn(C)c1)CC2COCC1CC1 (configuration not stated),63.7%
19,COc1ccc(CS(=O)(=O)CC(=O)NCC2CC2)cc1F,19%
20,COc1nn(C)c2c1CCCN(C(=O)c1ccc(C)c(F)c1)C2,-8.94%
21,CS(=O)(=O)NC[C@]1(O)CCN(C(=O)Cc2cccs2)C[C@H]1O,-8.12%
22,CCOc1ccccc1CC(=O)N1C[C@H](C2CC2)[C@@H](N)C1,2.66%
23,CCc1nc(NCCc2c(C)nn(CC)c2C)c2cnn(C)c2n1,65.7%
24,CCC(C(=O)NC1CCCCC1)n1cccc(OC)c1=O (configuration not stated),-1.83%
25,CN(Cc1noc(C2CC2)n1)C1CCN(CCS(C)(=O)=O)C1 (configuration not stated),-24.2%
26,CN(C)CCNC(=O)c1ccc(S(=O)(=O)N[C@@H]2CCNC2)cc1,87.9%

row,Compound,INHIBITION
1,N[C@@H]1c2ccccc2C2(CCN(c3cccc(C(F)(F)F)n3)CC2)[C@H]1O,88%
2,Cc1ccnc(NC(=O)C2CCN(CCCn3ccnc3)CC2)c1,61.9%
3,Cc1c(C(C)NC2CCOCC2)cnn1-c1ccc(F)cc1F (configuration not stated),22.3%
4,CN(Cc1cscn1)Cc1cc2c(cc1Br)OCO2,31.9%
5,CC(C)(C)c1cc(CN2C[C@H]3CC[C@@H](C2)N(Cc2ccccn2)C3)n[nH]1,33.3%
6,CCc1nc(C2CCCN2C(=O)c2ccc(N(C)C)nn2)no1 (configuration not stated),24.295%
7,Cc1cncc(C(=O)N2C[C@H]3CCC[C@@]3(COc3ccccn3)C2)c1,24.5%
8,CNC(=O)c1ccc(C2CN(C(=O)c3c[nH]nc3C)CCO2)nc1 (configuration not stated),-20.2%
9,COCC1c2c(cnn2CC2CC2)CCN1Cc1cc(C)on1 (configuration not stated),47.1%
10,O=C(NCCCO)c1cc(-c2cc[nH]n2)n2ccccc12,15.4%
11,Cc1nc(-c2ccc(CNS(=O)(=O)N(C)C)cc2)ccc1C(N)=O,-4.87%
12,Cc1noc(C)c1C(=O)N1CC[C@]2(C[C@@H](OCc3cccnc3)CO2)C1,10.1%
13,CCc1ncc2c(n1)CN(Cc1nc(-c3cccs3)no1)CC2,28.8%
14,COc1ncc(NCc2ccc(F)cc2)cc1C(N)=O,-5.1%
15,Cc1cc(N2CCCC2c2cnccn2)ncn1 (configuration not stated),11.4%
16,Clc1snnc1CN1CCCC1Cn1cccn1 (configuration not stated),-36.1%
17,CCn1cc(S(=O)(=O)N2CCC(C3CCCCN(C)C3=O)CC2)c(C)n1 (configuration not stated),37.1%
18,NC(=O)c1cc2c(nc1-c1ccoc1)CCC2,30.3%
19,O=C(Cc1ccccn1)N1CCc2ncnc(N3CCCC3)c2CC1,-10.3%
20,Nc1ncccc1CN1CCCn2nc(CCC(=O)NC3CC3)cc2C1,46.1%
21,CC(C)(C)c1cnc(CN(Cc2cccnc2)CC2CCCO2)o1 (configuration not stated),75.4%
22,CN(CC(=O)Nc1nc2c(s1)CCCCCC2)C(=O)c1ccco1,74.4%
23,CC1CCCN(C(=O)c2ccn(COc3ccccc3)n2)C1 (configuration not stated),27.5%
24,CCC1=N[C@@]2(CC[C@@H]3CN(C(=O)Nc4ccccc4)C[C@@H]32)C(=O)N1C,26.3%

# Reference: ChEMBL document CHEMBL4513216, “Probing the Open Global Health Chemical Diversity Library for Multistage-Active Starting Points for Next-Generation Antimalarials” (ACS Infect Dis, 2020)
